Source: publication PMC7819943, “Rice protein-binding microarrays: a tool to detect cis-acting elements near promoter regions in rice”
Over roughly 68,000 sequences, “fluorescence intensity (a.u.)” has its median near 9,100; the highest 2% begin near 16,000. This excerpt belongs to a sample that is enriched for the highest values.

Each sequence was assayed against OsWRKY34 (Oryza sativa, UniProt Q0JBA9 1-250) (assay: protein-binding microarray (RPBM); PBS, 2% BSA, 51.3 ng/ul salmon testes DNA, 50 uM zinc acetate, 200 nM TF, 25 C, 1 h; high values mean tight binding). Conditions: protein: recombinant; tags: N-terminal polyhistidine and DsRed monomer fusion (pET32a); label: CyDye5-dUTP incorporated in the synthesized complementary strand; 3' TTTTT single-stranded linker to array surface; dsDNA, one strand shown.
Procedure, shortened: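 The binding signal is fluorescence intensity per array feature (arbitrary units). Readings came from an Axon 4000B scanner after a washed, 2% BSA-blocked, double-stranded custom Agilent array had been incubated for 1 h at 25 °C with 200 nM protein and 50 µM zinc acetate. The protein was a Ni–NTA-purified transcription factor fused N-terminally to polyhistidine and DsRed, expressed in E. coli BL21-CodonPlus.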

OsWRKY34, sequence (Q0JBA9 entry or part of it): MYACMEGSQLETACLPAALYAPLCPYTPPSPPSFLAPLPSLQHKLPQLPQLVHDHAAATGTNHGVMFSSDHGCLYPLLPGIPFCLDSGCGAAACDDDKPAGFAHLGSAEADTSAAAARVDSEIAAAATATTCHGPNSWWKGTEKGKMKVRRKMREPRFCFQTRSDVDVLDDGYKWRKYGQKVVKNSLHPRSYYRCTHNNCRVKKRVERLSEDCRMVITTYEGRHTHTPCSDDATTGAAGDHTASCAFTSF

Sequence | binding signal
CGCGGGGAGGGAGGGAGGGAAGGAGAGGAGGAAGAGGATGCGGAGTCACCTAGTGCAG | 9410 fluorescence intensity (a.u.)
TTCTGAATGTGATTGAATTAATTGGACTTGCGTTGACCTTCGGAGTCACCTAGTGCAG | 11700 fluorescence intensity (a.u.)
GCCTTCTCCATCTCTCTGCTTCTTTTGTTTGTTTTTCTTTCGGAGTCACCTAGTGCAG | 13000 fluorescence intensity (a.u.)
TCTCACTCTCTCACACACACACTCTCTCTCTCTGCTAGCTCGGAGTCACCTAGTGCAG | 9820 fluorescence intensity (a.u.)
AATGTGGGAGAAGGGGAGGAGAGAGGGGAGGGGAGGGGACCGGAGTCACCTAGTGCAG | 16500 fluorescence intensity (a.u.)
CTAAATTAATGGTCGCTTTGACTTTTTTTATGTAATGTTTCGGAGTCACCTAGTGCAG | 14700 fluorescence intensity (a.u.)
GGGCTGGTTTGGCTTGGCTGTTACAAAGACAAAGAATGACCGGAGTCACCTAGTGCAG | 16800 fluorescence intensity (a.u.)
TGTGATAGGCTTCAATGTTTAATCTCACCATCGATTGTTACGGAGTCACCTAGTGCAG | 9500 fluorescence intensity (a.u.)
ATATATATATATATATATATATATATATATACACACACACCGGAGTCACCTAGTGCAG | 22200 fluorescence intensity (a.u.)
ATTATATGTCATTTGACTTTTCTCTTAGCTAAAGTTCTTTCGGAGTCACCTAGTGCAG | 9800 fluorescence intensity (a.u.)
TGCGGGTTGTTTTGATTGACAATTTAGTGTTGGTGTTGTTCGGAGTCACCTAGTGCAG | 9980 fluorescence intensity (a.u.)
CACTATTCACGTTTAACGTTTGACCGTTCTTCTTATTTGACGGAGTCACCTAGTGCAG | 10300 fluorescence intensity (a.u.)
ATTCTTCATTCTTTTTGTGTGTGTTTCAGTGTGTTTGTTTCGGAGTCACCTAGTGCAG | 15800 fluorescence intensity (a.u.)
ATGGATCATGGATGGCTCCCGTTGTCATTGTCGCGTCGTCCGGAGTCACCTAGTGCAG | 9810 fluorescence intensity (a.u.)
TTTCTTCTTCTCGTCTCTTCTCGCCGCCGCCGCCGCAATGCGGAGTCACCTAGTGCAG | 9300 fluorescence intensity (a.u.)
TACCTACTTTCTCATCTTAAGCAATCACTTCGACTTTAATCGGAGTCACCTAGTGCAG | 9820 fluorescence intensity (a.u.)
GCAATACACCTGATTTGATACTTCTTCCGATATAATACTCCGGAGTCACCTAGTGCAG | 8900 fluorescence intensity (a.u.)
GGAGGGTTAGATCACCAGGGGCGGGTTGATGCAAAAAATTCGGAGTCACCTAGTGCAG | 17000 fluorescence intensity (a.u.)
CGCGGTGTGCCGGGGAGGGAGGTGGTGGTTGAGGTTGAGGCGGAGTCACCTAGTGCAG | 11700 fluorescence intensity (a.u.)
GATTTGTATTGGTTTTAATAGTAGGGGAATTTCTATACCTCGGAGTCACCTAGTGCAG | 8140 fluorescence intensity (a.u.)
CTCGGGAGAGGGGAGGCGTAGATTCTTCTGTTGCTTCAGTCGGAGTCACCTAGTGCAG | 10300 fluorescence intensity (a.u.)

Sequence | binding signal
CCAGGAGGGTGAGCTTGATGCAGGGGCGGGTGCGGGCGAGCGGAGTCACCTAGTGCAG | 12500 fluorescence intensity (a.u.)
TAGTTGTTGTTGTTGTTATTTGTTAATTGGGCCTTGTTCACGGAGTCACCTAGTGCAG | 12300 fluorescence intensity (a.u.)
TTCAAAATGTTTGACACCATTGACTTTTTAGCATATGTTTCGGAGTCACCTAGTGCAG | 10000 fluorescence intensity (a.u.)
ACACCGTTGACTTTTTAGCACATGTTGGACTGTTCGTCTTCGGAGTCACCTAGTGCAG | 39800 fluorescence intensity (a.u.)
GAGGACTGGGCGAAGGGGTGGAAGAAAATGTGGTTGTCGACGGAGTCACCTAGTGCAG | 8580 fluorescence intensity (a.u.)
GCCATCCACTTGTGCTGCCAATTTGCTCAATCCCGACAAGCGGAGTCACCTAGTGCAG | 8220 fluorescence intensity (a.u.)
GGTGCGTGGGTGGTGGTCTTTTTCTTTTTCCTAGTTACGACGGAGTCACCTAGTGCAG | 29400 fluorescence intensity (a.u.)
GTCAACTGCCTATCCTAGATATCTATCACTACCGAAAGCCCGGAGTCACCTAGTGCAG | 8930 fluorescence intensity (a.u.)
AATGTGACCAAGCCAACTTAACTTATTATACTTCTTAGTTCGGAGTCACCTAGTGCAG | 8680 fluorescence intensity (a.u.)
GGCGATCCGGCTTAACTACTTTGTTTGTTTCTCTGTGCAACGGAGTCACCTAGTGCAG | 8480 fluorescence intensity (a.u.)
TAGTTTCTTGTTTTCAGTTTTTTTTTCTTGTCATTTTTTTCGGAGTCACCTAGTGCAG | 19500 fluorescence intensity (a.u.)
TCCGTCGTCTTCCTTTACTGGTTCTATGTCTTCTCAGTAACGGAGTCACCTAGTGCAG | 10800 fluorescence intensity (a.u.)
TGATGTGTGGGTGGTGGTGGTGGTGTGCCTTGTGTAGGTACGGAGTCACCTAGTGCAG | 20800 fluorescence intensity (a.u.)
GGATCTCGTTTGTCTGGTTTTCGTAAGTTGAGGGACGGGTCGGAGTCACCTAGTGCAG | 8380 fluorescence intensity (a.u.)
GGGTTATGTTTCATTTGTATTATTTTCTTAATTCTTACACCGGAGTCACCTAGTGCAG | 12700 fluorescence intensity (a.u.)
GTCTGAGTACACTTCTGAGGCTTCTTTGGTCGTTTTGGCCCGGAGTCACCTAGTGCAG | 9790 fluorescence intensity (a.u.)
GTGCAGTTTATACATTAACATGTTAATCCCACTTTACTACCGGAGTCACCTAGTGCAG | 10300 fluorescence intensity (a.u.)
TATATGTTTGGCGCTCAAAACCTAATAGTAGTTCTTATGTCGGAGTCACCTAGTGCAG | 8300 fluorescence intensity (a.u.)
ATACTAGGCTGTATCTCTCTCGCTCTCTTGTTGTTCCCTCCGGAGTCACCTAGTGCAG | 18200 fluorescence intensity (a.u.)
CCTCCCTTGTTTTCTGTACCAATACGTGATGCACCGGTCTCGGAGTCACCTAGTGCAG | 8440 fluorescence intensity (a.u.)
TCAGTGGACTCGGTTCTGTTTTTTTGTCACTCCACTGGCACGGAGTCACCTAGTGCAG | 9610 fluorescence intensity (a.u.)
